A number with no mark means an inactive call. Results filed as inconclusive are left out. The source made the active and inactive calls. Unless noted, calls come from the whole dose curve; as a rule, active = well fitted curve in either direction with a large enough effect (not every such curve was filed as active); inconclusive = small, poorly fitted or top-dose-only effect, or another doubt; inactive = flat fitted curve, though single readings scatter.
How the values were obtained:
[1] = biological target: Lysosomal acid glucosylceramidase (Homo sapiens) (UniProt P04062); test: Glucocerebrosidase-p2 (AID 348; in the data active = potency below about 10 µM; note: potency is the fitted concentration of half-maximal effect); settings: purified GBA, blue fluorogenic substrate, 40 min
Outline: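 Compounds titrated from 0.6 nM upwards against 0.2 nM enzyme in pH 5.9 citric acid/KH2PO4, taurocholate, tween-20; blue fluorogenic substrate 80 uM, 40 min room temperature, stopped and read Ex 365/Em 440 for AC50.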

[2] = AP1 Signaling Pathway (AID 357); settings: ME-180 AP-1-bla reporter, EGF-induced, beta-lactamase ratio, 5 h; at 7.69 µM (top of the series) unless noted;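 note: ME-180 reporter cells stimulated with EGF at its EC50 level; % is set by controls: 0 for no effect and ±100 for the full control effect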
Outline: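 First, ME-180 AP-1-bla cells were cultured overnight at 37 °C in low-serum Opti-MEM. Next, titrated compounds with EC50 EGF were incubated 5 hours. Finally, CCF4 was added for 2.5 hours and the 460/530 nm ratio recorded.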

[3] = biological target: Cytochrome P450 1A2 (Homo sapiens) (UniProt P05177); test: p450-cyp1a2 (AID 410; calls by dose curve; note: potency is the fitted concentration of half-maximal effect;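 for activity change, negative = inhibition: -100% = full effect of reference inhibitor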); settings: recombinant CYP1A2, luciferin-ME demethylation, luminescence; series mostly up to 11.4 µM
Outline: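 Luminescent readout of luciferin formed from Luciferin-ME by human CYP1A2; data normalized against complete inhibition by 57 uM furafylline. Enzyme 20nM, substrate 100uM at Km, 100mM KPO4 buffer, 60 min reaction at room temperature.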

[4] = NFAT Signaling Pathway (AID 444); settings: Jurkat NFAT-bla M1, carbachol, beta-lactamase ratio, 5 h; at 7.69 µM (top of the series) unless noted;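 note: carbachol stimulus at about its EC50 of 1 µM final; % is set by controls: 0 for no effect and ±100 for the full control effect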
Outline: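 Jurkat cells carrying an NFAT-driven β-lactamase reporter and co-transfected muscarinic M1 receptor were treated with compound plus carbachol (1 uM final, an EC50 level) for 5 h at 37 °C. CCF4 loading followed for 1 h at RT; 460/530 nm ratio gave %activity.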

[5] = Stat Signaling Pathway (AID 446); settings: ME-180 SIE beta-lactamase reporter, IL-6 stimulated, 5 h; at 7.69 µM (top of the series) unless noted;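 note: ME-180 cervical cancer cells given 40 pM IL-6 alongside compound; SIE-controlled beta-lactamase reporter measured as 460/530 nm FRET emission ratio; % is set by controls: 0 for no effect and ±100 for the full control effect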
Outline: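 ME-180 cells carrying a SIE-driven beta-lactamase reporter are stimulated with 40 pM IL-6 for 5 h at 37C in the presence of compound. The 460/530 nm FRET substrate ratio is read after 2.5 h at RT. Data are normalised to 300 pM IL-6 and to 125 nM JAK inhibitor controls.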

[6] = biological target: Glucocorticoid receptor (Homo sapiens) (UniProt P04150); test: GR-GFP Redistribution (AID 450;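 active = compounds whose dose series gives a full or clear partial fitted curve of increased nuclear translocation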; note: potency is the fitted concentration of half-maximal effect); settings: U2OS GR-GFP nuclear translocation, laser cytometry, 2 h
[7] = biological target: Glucocorticoid receptor (Homo sapiens) (UniProt P04150); test: GR-EFC Redistribution (AID 451; calls by dose curve; note: potency is the fitted concentration of half-maximal effect); settings: CHO-K1 GR-EFC translocation, beta-gal luminescence, 2 h
Outline: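 CHO-K1 cells stably expressing nuclear-localized β-gal enzyme acceptor and GR fused C-terminally to the enzyme donor fragment; ligand-driven nuclear translocation restores β-gal by complementation. Compounds titrated up to 46 uM final, 2 h at 37 °C; luminescence read.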

[8] = biological target: Mitogen-activated protein kinase 10 (Mus musculus) (UniProt Q61831); test: JNK3 AlphaScreen Assay (AID 530); settings: JNK3 lysate, c-Jun phosphorylation; series mostly up to 57.1 µM;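 note: kinase came from lysate of stimulated human HepG2 cells; signal reports phosphorylation of biotinylated GST-cJun 1-79 at Ser73 with 10 µM ATP; % is set by controls: 0 for no effect and ±100 for the full control effect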
Outline: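 Inhibitors reduce antibody binding to phosphorylated biotin-cJun, lowering AlphaScreen luminescence. Lysates from HepG2 cells pre-activated by IL-1beta plus TNF-alpha supplied JNK3; compounds were titrated.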

[9] = biological target: 3',5'-cyclic-AMP phosphodiesterase 4B (Homo sapiens) (UniProt Q07343); test: qHTS Assay for Inhibitors of PDE-IV (AID 607; active = well fitted activation curve with a large enough effect in the main read-out, with a control signal flat, not every such curve was filed as active; note: % of control where 0% means no effect); settings: HEK293 ACTOne CNG channel cells, membrane potential fluorescence; series mostly up to 22.9 µM
Outline: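 HEK293 ACTOne cells with CNG channel (1000/well), endogenous PDE4; membrane potential dye, compounds up to 22.9 uM final. Fluorescence Ex 535/Em 590; RO 20-1724 (100 uM final) as reference.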

[10] = qHTS Assay for Identification of Small Molecule Agonists for Hypoxia Response Element Signaling Pathway (AID 914; active = well fitted activation curve with a large enough effect in the signal ratio, with a control signal flat, not every such curve was filed as active; the % refers to the signal ratio; note: % of control where 0% means no effect); settings: ME-180 (cervical carcinoma) HRE-bla reporter, beta-lactamase ratio, CoCl2, 17 h; stronger effect = higher value
Outline: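 HRE-bla ME-180 cells with beta-lactamase reporter under hypoxia response element, compounds with EC50 CoCl2 for 17 hours at 37 C. CCF4 substrate, 460nm/530nm emission ratio gave %Activity; AC50 from titration series.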

[11] = biological target: Cytochrome P450 3A4 (Homo sapiens) (UniProt P08684); test: qHTS Assay for Activators of Cytochrome P450 3A4 (AID 885; active = well fitted curve in the direction sought with a large enough effect; an effect the other way counts as inactive or inconclusive; note: nearly all actives have a fitted effect of over 65% in size); settings: recombinant CYP3A4, Luciferin-PPXE luminescence, 60 min; series mostly up to 57.1 µM
Outline: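 Human CYP3A4 (20 nM) with Luciferin-PPXE at 25 uM (its KM) in 200 mM KPO4; 10 min compound preincubation, then NADPH regeneration and 60 min reaction at RT. Luciferin read by luminescence; normalized to 57 uM ketoconazole full inhibition.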

[12] = biological target: Cytochrome P450 2D6 (Homo sapiens) (UniProt P10635); test: qHTS Assay for Inhibitors and Substrates of Cytochrome P450 2D6 (AID 891; active = well fitted curve in the direction sought with a large enough effect; an effect the other way counts as inactive or inconclusive; note: nearly all actives have a fitted effect of over 60% in size; note: potency is the fitted concentration of half-maximal effect); settings: recombinant CYP2D6, luciferin-ME EGE luminescence; series mostly up to 11.4 µM
Outline: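 Human CYP2D6 (5 nM) with 30 uM Luciferin-ME EGE (at Km) in 100 mM KPO4, compound preincubated 10 min, then NADPH regeneration system for 60 min at room temperature. Luciferin read by luminescence; normalized to 1.43 uM quinidine.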

[13] = biological target: Cytochrome P450 2C9 (Homo sapiens) (UniProt P11712); test: qHTS Assay for Inhibitors and Substrates of Cytochrome P450 2C9 (AID 883; active = well fitted curve in the direction sought with a large enough effect; an effect the other way counts as inactive or inconclusive; note: potency is the fitted concentration of half-maximal effect; nearly all actives have a fitted effect of over 60% in size); settings: recombinant CYP2C9, luciferin-H luminescence, 60 min; series mostly up to 57.1 µM
Outline: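 A luminogenic readout tracked human CYP2C9 (10nM) converting deoxyluciferin (100uM, at KM) in 25mM KPO4 during 60 min at 37C with regenerated NADPH. Values normalized to 57uM sulphaphenazole as complete inhibition.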

[14] = biological target: Cytochrome P450 2C19 (Homo sapiens) (UniProt P33261); test: qHTS Assay for Inhibitors and Substrates of Cytochrome P450 2C19 (AID 899; active = well fitted curve in the direction sought with a large enough effect; an effect the other way counts as inactive or inconclusive; note: potency is the fitted concentration of half-maximal effect; nearly all actives have a fitted effect of over 60% in size); settings: recombinant CYP2C19, luciferin-H EGE luminescence; series mostly up to 11.4 µM
Outline: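 NADPH-dependent conversion of Luciferin-H EGE (10uM, at KM) by 5nM enzyme in 50mM KPO4, 60 min at 37C following 10 min compound preincubation. Stopped with luciferin detection buffer; luminescence read after 20 min.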

Glucocorticoid receptor (Homo sapiens), sequence (P04150 whole entry, looked up, the tested form may be a part): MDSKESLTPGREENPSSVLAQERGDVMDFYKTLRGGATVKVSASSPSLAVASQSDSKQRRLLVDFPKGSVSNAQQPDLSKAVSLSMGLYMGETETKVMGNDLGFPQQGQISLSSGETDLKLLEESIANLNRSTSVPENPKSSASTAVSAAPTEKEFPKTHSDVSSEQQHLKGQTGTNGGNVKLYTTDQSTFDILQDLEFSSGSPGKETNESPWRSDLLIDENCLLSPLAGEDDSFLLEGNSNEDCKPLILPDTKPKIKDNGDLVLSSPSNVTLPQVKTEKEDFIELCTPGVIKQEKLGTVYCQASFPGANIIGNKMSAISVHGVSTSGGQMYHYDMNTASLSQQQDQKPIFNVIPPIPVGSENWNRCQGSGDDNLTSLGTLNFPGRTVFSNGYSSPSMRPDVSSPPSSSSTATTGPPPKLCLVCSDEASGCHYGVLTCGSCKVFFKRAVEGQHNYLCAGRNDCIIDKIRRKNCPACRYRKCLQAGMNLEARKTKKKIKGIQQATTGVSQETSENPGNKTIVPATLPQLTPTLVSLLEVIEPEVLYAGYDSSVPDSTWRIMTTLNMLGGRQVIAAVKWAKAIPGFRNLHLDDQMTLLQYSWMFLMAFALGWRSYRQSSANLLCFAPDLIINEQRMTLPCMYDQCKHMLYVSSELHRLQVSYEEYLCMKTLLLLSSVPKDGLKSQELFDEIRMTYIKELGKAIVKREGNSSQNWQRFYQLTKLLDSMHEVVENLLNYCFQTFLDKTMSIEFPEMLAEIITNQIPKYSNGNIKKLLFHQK
Cytochrome P450 2D6 (Homo sapiens), sequence (P10635 whole entry, looked up): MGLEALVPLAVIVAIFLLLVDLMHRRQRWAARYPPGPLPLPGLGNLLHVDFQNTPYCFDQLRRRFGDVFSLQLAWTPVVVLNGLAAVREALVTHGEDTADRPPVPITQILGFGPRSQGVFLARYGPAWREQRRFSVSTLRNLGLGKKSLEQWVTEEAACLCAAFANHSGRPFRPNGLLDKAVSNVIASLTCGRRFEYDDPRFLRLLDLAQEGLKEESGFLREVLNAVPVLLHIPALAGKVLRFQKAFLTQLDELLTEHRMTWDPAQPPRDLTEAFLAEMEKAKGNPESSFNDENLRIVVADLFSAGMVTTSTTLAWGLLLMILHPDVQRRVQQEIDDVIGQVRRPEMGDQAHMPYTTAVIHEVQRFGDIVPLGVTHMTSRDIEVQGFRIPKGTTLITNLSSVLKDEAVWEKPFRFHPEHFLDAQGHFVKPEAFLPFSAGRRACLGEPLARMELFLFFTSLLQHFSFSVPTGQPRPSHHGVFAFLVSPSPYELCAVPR
3',5'-cyclic-AMP phosphodiesterase 4B (Homo sapiens), sequence (Q07343 whole entry, looked up): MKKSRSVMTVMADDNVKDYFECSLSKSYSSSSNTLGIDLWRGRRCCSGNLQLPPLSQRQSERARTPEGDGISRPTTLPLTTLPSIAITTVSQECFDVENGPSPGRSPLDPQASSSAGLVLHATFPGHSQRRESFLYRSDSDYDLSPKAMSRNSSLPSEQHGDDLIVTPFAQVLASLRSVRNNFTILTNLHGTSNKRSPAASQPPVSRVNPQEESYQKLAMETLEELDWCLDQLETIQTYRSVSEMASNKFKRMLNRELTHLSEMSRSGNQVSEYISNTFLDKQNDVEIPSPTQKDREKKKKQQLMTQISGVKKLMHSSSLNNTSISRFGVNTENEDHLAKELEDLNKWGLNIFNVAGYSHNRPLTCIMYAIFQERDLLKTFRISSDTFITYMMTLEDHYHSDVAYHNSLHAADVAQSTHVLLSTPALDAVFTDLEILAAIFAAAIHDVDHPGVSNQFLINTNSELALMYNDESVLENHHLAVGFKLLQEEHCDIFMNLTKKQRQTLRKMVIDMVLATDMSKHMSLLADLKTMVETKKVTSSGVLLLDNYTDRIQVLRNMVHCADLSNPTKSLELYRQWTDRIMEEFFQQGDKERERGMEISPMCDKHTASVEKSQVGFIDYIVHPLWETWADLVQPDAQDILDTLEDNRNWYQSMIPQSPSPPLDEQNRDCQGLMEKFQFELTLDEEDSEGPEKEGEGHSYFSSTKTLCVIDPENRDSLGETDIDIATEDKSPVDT
Cytochrome P450 1A2 (Homo sapiens), sequence (P05177 whole entry, looked up): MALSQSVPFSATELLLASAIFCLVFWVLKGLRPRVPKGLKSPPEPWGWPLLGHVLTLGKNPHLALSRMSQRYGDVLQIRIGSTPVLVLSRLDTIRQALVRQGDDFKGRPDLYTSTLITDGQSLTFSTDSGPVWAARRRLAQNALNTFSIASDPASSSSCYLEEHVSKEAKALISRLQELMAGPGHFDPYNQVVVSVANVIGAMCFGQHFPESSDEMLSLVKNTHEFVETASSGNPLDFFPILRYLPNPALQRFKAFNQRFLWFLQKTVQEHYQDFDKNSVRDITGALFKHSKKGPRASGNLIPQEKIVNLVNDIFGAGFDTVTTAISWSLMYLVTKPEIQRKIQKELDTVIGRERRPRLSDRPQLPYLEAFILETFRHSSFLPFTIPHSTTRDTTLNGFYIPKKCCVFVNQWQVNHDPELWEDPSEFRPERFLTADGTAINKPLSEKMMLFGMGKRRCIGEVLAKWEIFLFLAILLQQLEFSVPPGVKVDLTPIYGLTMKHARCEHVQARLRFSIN
Lysosomal acid glucosylceramidase (Homo sapiens), sequence (P04062 whole entry, looked up): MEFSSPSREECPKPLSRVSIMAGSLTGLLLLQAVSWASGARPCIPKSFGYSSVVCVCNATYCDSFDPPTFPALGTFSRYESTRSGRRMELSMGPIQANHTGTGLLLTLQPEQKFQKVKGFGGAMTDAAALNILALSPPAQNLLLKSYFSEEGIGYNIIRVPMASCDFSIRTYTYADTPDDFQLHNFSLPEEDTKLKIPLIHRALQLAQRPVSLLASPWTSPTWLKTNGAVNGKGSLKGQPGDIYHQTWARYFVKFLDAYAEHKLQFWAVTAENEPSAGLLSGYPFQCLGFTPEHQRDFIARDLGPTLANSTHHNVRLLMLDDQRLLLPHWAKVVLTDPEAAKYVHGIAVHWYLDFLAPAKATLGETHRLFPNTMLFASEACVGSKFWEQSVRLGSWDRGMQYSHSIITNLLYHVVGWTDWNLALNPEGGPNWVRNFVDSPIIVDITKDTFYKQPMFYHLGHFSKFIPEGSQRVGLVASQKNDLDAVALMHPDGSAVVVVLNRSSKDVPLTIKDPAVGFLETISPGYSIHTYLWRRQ
Cytochrome P450 3A4 (Homo sapiens), sequence (P08684 whole entry, looked up): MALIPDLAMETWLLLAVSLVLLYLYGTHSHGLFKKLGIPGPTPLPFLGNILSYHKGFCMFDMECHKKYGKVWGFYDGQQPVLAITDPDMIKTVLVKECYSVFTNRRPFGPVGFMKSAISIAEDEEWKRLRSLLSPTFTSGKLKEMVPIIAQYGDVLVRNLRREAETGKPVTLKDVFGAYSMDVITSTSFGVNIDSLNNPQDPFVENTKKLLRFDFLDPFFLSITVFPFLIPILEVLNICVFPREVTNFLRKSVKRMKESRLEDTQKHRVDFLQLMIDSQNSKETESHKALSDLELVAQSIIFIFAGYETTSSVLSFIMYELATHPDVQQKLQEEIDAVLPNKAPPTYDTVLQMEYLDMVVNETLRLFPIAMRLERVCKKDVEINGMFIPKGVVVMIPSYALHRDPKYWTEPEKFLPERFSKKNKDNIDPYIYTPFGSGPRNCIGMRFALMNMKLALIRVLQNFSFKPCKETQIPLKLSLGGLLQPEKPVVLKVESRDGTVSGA
Cytochrome P450 2C19 (Homo sapiens), sequence (P33261 whole entry, looked up): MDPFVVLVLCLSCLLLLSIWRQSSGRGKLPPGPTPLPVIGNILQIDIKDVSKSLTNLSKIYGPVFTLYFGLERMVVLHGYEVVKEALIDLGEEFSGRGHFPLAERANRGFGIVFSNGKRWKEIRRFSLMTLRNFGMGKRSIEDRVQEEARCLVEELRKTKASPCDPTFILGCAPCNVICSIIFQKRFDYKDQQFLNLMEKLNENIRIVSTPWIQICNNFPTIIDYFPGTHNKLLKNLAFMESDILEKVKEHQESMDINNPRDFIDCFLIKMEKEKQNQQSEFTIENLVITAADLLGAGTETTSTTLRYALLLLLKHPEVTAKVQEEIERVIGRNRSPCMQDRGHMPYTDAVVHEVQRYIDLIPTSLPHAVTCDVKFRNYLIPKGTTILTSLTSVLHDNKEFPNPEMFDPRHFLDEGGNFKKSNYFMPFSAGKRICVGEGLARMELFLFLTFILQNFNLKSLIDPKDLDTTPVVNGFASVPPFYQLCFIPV
Cytochrome P450 2C9 (Homo sapiens), sequence (P11712 whole entry, looked up): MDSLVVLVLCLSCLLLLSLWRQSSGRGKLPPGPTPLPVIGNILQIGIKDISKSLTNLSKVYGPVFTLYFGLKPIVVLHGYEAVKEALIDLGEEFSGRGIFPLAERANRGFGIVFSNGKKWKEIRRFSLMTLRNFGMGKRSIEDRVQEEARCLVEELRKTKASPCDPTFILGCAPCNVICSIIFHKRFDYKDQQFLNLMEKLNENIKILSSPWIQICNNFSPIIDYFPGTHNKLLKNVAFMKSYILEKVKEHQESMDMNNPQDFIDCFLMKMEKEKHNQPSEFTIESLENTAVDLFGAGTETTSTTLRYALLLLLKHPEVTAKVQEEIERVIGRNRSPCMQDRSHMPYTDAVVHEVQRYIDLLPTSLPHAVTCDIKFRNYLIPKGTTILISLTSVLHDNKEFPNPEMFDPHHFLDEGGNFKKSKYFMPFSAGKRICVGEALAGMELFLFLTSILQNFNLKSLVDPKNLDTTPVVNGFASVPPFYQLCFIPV

Row | Compound | Potency [1] [µM] | activity change, negative = inhibition [2] [%] | Potency [3] | activity change, negative = inhibition [4] [%] | activity, negative = inhibition [5] [%] | Potency [6] [µM] | Potency [7] [µM] | activity change, negative = inhibition [8] | outcome [9] | activity change, negative = inhibition [3] | activation [10] [%] | activity change, positive = activation [11] | Potency [12] | Potency [13] | Potency [14]
1 | Nc1nc(N)c(N=Nc2ccc([As](=O)(O)O)c(O)c2)c(N)n1 | > 11.4 | 1.26 | 6.31 µM (active) | -7.71 | -1.21 | > 46 | > 9.22 | 1.64% [at 11.4 µM] | inactive | – | – | – | – | – | –
2 | CC(C)[C@]1(O)[C@@H](OC(=O)c2ccc[nH]2)[C@]2(O)[C@@]3(C)C[C@@]4(O)O[C@@]5([C@H](O)[C@@H](C)CC[C@]35O)[C@]2(O)[C@]41C | > 11.4 | 3.13 | – | 3.93 | -4.77 | > 46 | > 9.22 | 0.163% [at 11.4 µM] | inactive | -17.2% [at 2.29 µM] | 12.8 | – | – | – | –
3 | CCC1=C(C[C@H]2NCCc3cc(OC)c(OC)cc32)C[C@H]2c3ccccc3CCN2C1 | > 11.4 | 9.05 | inactive | -19.1 | 8.03 | > 46 | > 9.22 | 5.5% [at 11.4 µM] | – | – | – | -34.9% [at 11.4 µM] | 0.316 µM (active) | – | –
4 | C[C@@H]1O[C@H](OC2[C@@H](O)[C@H](O)C(O)[C@H](O)[C@H]2O)[C@@H](N)C[C@@H]1N=C(N)C(=O)O (stereo not given in full) | > 11.4 | -0.614 | – | 8.22 | 8.32 | > 46 | > 9.22 | 1.04% [at 11.4 µM] | inactive | 1.2% [at 2.29 µM] | 3.06 | – | – | – | –
5 | C[C@H](Br)CN(C[C@H](C)Br)c1ccc2c(c1)Cc1ccccc1-2 | > 11.4 | -9.29 | 3.16 µM (active) | 8.25 | -7.03 | > 46 | > 9.22 | -8.45% [at 11.4 µM] | inactive | – | – | -34.7% [at 11.4 µM] | inactive | 3.16 µM (active) | 2.51 µM (active)
6 | NS(=O)(=O)c1ccc(-c2ccc([As](=O)(O)O)cc2)cc1 | > 11.4 | 0.512 | inactive | 17.3 | 6.23 | > 46 | > 9.22 | 2.57% [at 11.4 µM] | inactive | – | – | – | – | – | –
7 | N=C(N)n1cc(/C=N\N=C(N)N)cn1 | > 11.4 | 8.06 | – | 8.05 | 9.59 | > 46 | – | 6.38% [at 11.4 µM] | inactive | 7.8% [at 2.29 µM] | – | – | inactive | – | –
8 | CC[C@@]1(O)C(=O)OCc2c1cc1n(c2=O)Cc2cc3c(NC(=O)CN)cccc3nc2-1 | > 11.4 | -9.07 | – | -29.2 | -20.5 | > 46 | > 9.22 | -2.05% [at 11.4 µM] | inactive | -12.3% [at 2.29 µM] | – | – | – | – | –
9 | N[C@@H](CSC1c2ccccc2-c2ccccc21)C(=O)O | > 11.4 | 0.63 | 2.51 µM (active) | -6.99 | 3 | > 46 | > 9.22 | -0.997% [at 11.4 µM] | inactive | – | – | – | – | – | –
10 | O=C(O)Cc1ccc([N+](=O)[O-])cc1[N+](=O)[O-] | > 11.4 | -0.903 | 3.98 µM (active) | -1.68 | 5.17 | > 46 | > 9.22 | 4.4% [at 11.4 µM] | inactive | – | – | – | – | – | –
11 | CN(CCC(=O)O)C1=Nc2ccc(Cl)cc2C(c2ccccc2)=[N+]([O-])C1 | > 11.4 | -5.9 | 0.0631 µM (active) | 13.9 | 1.77 | > 46 | – | 1.43% [at 11.4 µM] | inactive | – | – | – | – | – | –
12 | NC(N)=NCCN=C(N)N | > 11.4 | 1.56 | inactive | -0.323 | – | > 46 | > 9.22 | 1.78% [at 11.4 µM] | inactive | – | – | – | – | – | –
13 | N[C@@H](Cc1cc(Br)c(O)c(Br)c1)C(=O)O | > 11.4 | -11.9 | inactive | – | 5.31 | > 46 | – | 1.55% [at 11.4 µM] | inactive | – | – | – | – | – | –
